PubChem BioAssay (Tox21)
Inconclusive results are not listed. Unmarked numbers belong to inactive results. The source made the active and inactive calls. The call rests on the fitted dose curve; in most records, active means well fitted cell-killing curve with a large enough effect in the repeat runs; inconclusive means weak or mixed curves, or effect the other way; inactive means flat fitted curve, though single readings scatter.

Assay: Nuclear factor erythroid 2-related factor 2/antioxidant responsive element (Nrf2/ARE) small molecule agonists: qHTS cell viability counter screen in human keratinocytes (AID 1919968); further: nearly all actives have a fitted effect of over 55% in size
Conditions: KeratinoSens HaCaT ARE cells viability, CellTiter-Fluor, 24 h; series mostly up to 92.4 µM; activity change, negative = cytotoxicity: at the top concentration
Source text: U.S. Tox21 Program National Center for Advancing Translational Sciences [NCATS] Division of Preclinical Innovation [DPI] U.S. Environmental Protection Agency [EPA] National Institutes of Environmental Health Sciences [NIEHS] National Toxicology Program [NTP] U.S. Food and Drug Administration [FDA] Tox21 Assay Overview: Oxidative stress has been implicated in the pathogenesis of a variety of diseases ranging from cancer to neurodegeneration. The antioxidant response element (ARE) signaling pathway plays an important role in the amelioration of oxidative stress. The KeratinoSens (Givaudan, Switzerland) is an in vitro test method which quantifies luciferase induction as a measure of activation of Keap1-Nrf2-antioxidationt/electrophile response element (ARE) dependant pathway in HaCaT human keratinocytes stably transfected with a selectable plasmid. The KeratinoSens assay is a cell-based assay with a reporter cell line to detect potential skin sensitizers by their ability to induce the Nrf2/ARE-response. The activation of the report gene under culture conditions can be detected by ONE-Glo Luciferase Assay System (Promega, Madison, WI). This cell line has been used to screen the Tox21 10K compound library to identify agonists that induce oxidative stress. The cytotoxicity of the Tox21 compound library against the KS-ARE cell line was tested in parallel by measuring the cell viability using CellTiter- Fluor assay system (Promega, Madison, WI) in the same wells.
Tox21 Assay Protocol Summary: HaCaT derived cell line KeratinoSens were dispensed at 1,500 cells/5uL/well in 1536-well white wall/solid bottom plates using a Multidrop Combi (ThermoFisher Scientific, Waltham, MA) dispenser. After the assay plates were incubated at 37 C/5% CO2 for 5 h, 23 nL of compounds dissolved in DMSO, positive controls or DMSO only was transferred to the assay plate by a pintool workstation (Kalypsys, San Diego, CA). The plates were incubated at 37 C/5% CO2 for 23 h, followed by addition of 1uL/well of CellTiter-Fluor reagent into the assay plates using a Flying Reagent Dispenser (Aurora Discovery, San Diego, CA) for cell viability readout that measures cytotoxicity. After 1 h incubation at 37 C/5% CO2 the fluorescence intensity was measured using a ViewLux (PerkinElmer, Shelton, CT) plate reader.
On the % scale 0 is the no-effect control and ±100 the full control effect; potency means the concentration at half of the fitted maximal effect.

SMILES	activity change, negative = cytotoxicity	Potency
CCOP(=S)(OCC)SCSP(=S)(OCC)OCC	16.2%	–
CCCCNP(N)(N)=S	9.71%	–
CC(C)(C)C(=O)C(Oc1ccc(Cl)cc1)n1cncn1 (stereo not given)	9.05%	–
CCOP(=O)(Sc1ccccc1)Sc1ccccc1	3.46%	–
O=C(O)COc1nc(Cl)c(Cl)cc1Cl	-7.96%	–
CC(C)O.CC(C)O.OCCN(CCO)CCO.OCCN(CCO)CCO.[Ti]	-1.24%	–
CCCCOC(C)=O	3.57%	–
C[C@@H](Oc1ccc(Cl)cc1Cl)C(=O)O	2.81%	–
CCCCCl	0.862%	–
C=CC(=O)OCC(C)O (stereo not given)	-10.1%	–
CCC[CH2][Sn]([CH2]CCC)([CH2]CCC)[CH2]CCC	–	12.2 µM (active)
C=CC(=O)OCCCCO	-9.54%	–
C[C@]12Cc3nonc3C[C@@H]1CC[C@@H]1[C@@H]2CC[C@@]2(C)[C@H]1CC[C@]2(C)O	3.87% [at 42.5 µM]	–
O=C1C(=O)c2cccc3cccc1c23	-14.6%	–
CC1CCCCC1NC(=O)Nc1ccccc1 (stereo not given)	0.588%	–
O=S(=O)(O)F	6.89%	–
CCOC(=O)Cc1ccccc1	6.45%	–
O=c1[nH]c2ccccc2n1CCCN1CCC(n2c(=O)[nH]c3cc(Cl)ccc32)CC1	-14% [at 42.5 µM]	–
O=C(O)CCCCCCNC1c2ccccc2CCc2ccccc21	-3.34% [at 42.5 µM]	–
CCC1CCC(=O)O1 (stereo not given)	-9.04%	–

SMILES	activity change, negative = cytotoxicity	Potency
Nc1ccc([N+](=O)[O-])cc1[N+](=O)[O-]	-25.8%	–
CCOC(=O)/C=C(C)/C=C/C[C@@H](C)CCCC(C)C	8.57%	–
O=C1NC(=O)C(=O)C(=O)N1	1.56%	–
CCC(C)c1cc(C(C)(C)C)cc(-n2nc3ccccc3n2)c1O (stereo not given)	-0.386% [at 42.5 µM]	–
CC(C1CC1)C(O)(Cn1cncn1)c1ccc(Cl)cc1 (stereo not given)	2.2%	–
COc1cc(CCN)cc(OC)c1OC	1.96%	–
COc1ccc(CN2CCNCC2)c(OC)c1OC	-4.29% [at 42.5 µM]	–
CC(O)CCl (stereo not given)	1.97%	–
CC[C@@H](CO)NC(=O)[C@@H]1C=C2c3cccc4c3c(cn4C)C[C@H]2N(C)C1	3.47% [at 42.5 µM]	–
C[C@H]1CNCCc2ccc(Cl)cc21	2.15% [at 42.5 µM]	–
CCCCCCC[CH2][Sn]([Cl])([Cl])[CH2]CCCCCCC	–	30.6 µM (active)
c1cc[c]([Sb]([c]2ccccc2)[c]2ccccc2)cc1	-18.6%	–
O=C(O)c1cc(I)cc(I)c1I	2.14%	–
Brc1cccc(-c2ccccc2)c1	0.323%	–
CC(C)(C)c1ccc(CSc2cnn(C(C)(C)C)c(=O)c2Cl)cc1	-11.6%	–
N#C/C=C/c1ccccc1	0.387%	–
CN(C)c1ccc(N)cc1	–	29.9 µM (active)
COc1cc(CC(C)N)cc2c1OCO2 (stereo not given)	-11.6%	–
CC(=O)[C@H]1CC[C@H]2[C@@H]3CC[C@H]4C[C@H](O)CC[C@]4(C)[C@H]3C(=O)C[C@]12C	-16.7% [at 42.5 µM]	–
FC(Cl)(Cl)C(F)(Cl)Cl	2.68%	–
